Screens from PubChem BioAssay.
Vaccinia mCherry: vaccinia inhibition (mCherry reporter); Vaccinia virus mCherry reporter infection, fluorescence; Potency, µM (highest dose often 36.5 µM), for the others: at the highest dose activity change, negative = inhibition, most hits filed as inhibitors; 310,000 tested, 0.63% active; AID 720579; calls by dose curve; tested in A549 cells; also: potency is read from the fitted curve at half-maximal effect; nearly all actives have a fitted effect of over 35% in size
HCV inhibitor: inhibitors of hepatitis C virus infection | Potency, µM (doses to about 41.8 µM), inactives show at the top dose activity change, negative = inhibition, hits mostly inhibitors | Huh7.5.1 HCVcc-Cre infection, luciferase reporter, 44 h | 340,000 tested, 3.4% active; also: potency is read from the fitted curve at half-maximal effect
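Infectious HCVcc-Cre (~0.5 moi) was added to cells just after compound, with cells seeded 4 h earlier at 1,000 per well. Luciferase activity after 44 h culture reported infection; substrate was incubated 15 min at room temperature before reading.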
FMDV inh: antivirals against foot and mouth disease virus; AID 1159524; FMDV antiviral cell-based qHTS; 410,000 tested, 1.2% active; Potency, µM (series often up to 57.9 µM), without a hit: at the highest dose activity change, negative = inhibition, most hits filed as inhibitors; calls by dose curve; tested in HEK293T cells; also: read-out not given here; potency is read from the fitted curve at half-maximal effect; nearly all actives have a fitted effect of over 45% in size
Vaccinia Venus: vaccinia inhibition (Venus reporter) | AID 720580 | Potency, µM (doses to about 36.5 µM), for inactives: at the highest dose activity change, negative = inhibition, actives largely listed as inhibitors | Vaccinia virus Venus reporter expression, fluorescence | 330,000 tested, 0.46% active; calls by dose curve; tested in A549 cells; also: potency is read from the fitted curve at half-maximal effect; nearly all actives have a fitted effect of over 30% in size
HCMV inh: blocks human cytomegalovirus replication; 410,000 tested, 4.5% active; activity change, negative = inhibition, % at 57.5 µM; HFF cells, HCMV-luciferase reporter, 72 h; active compounds read low; in the data active = activity change below about -60%; inconclusive = no clear call, values can overlap the other calls; inactive = above about -39%
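Compounds were evaluated in HFFs infected with an HCMV luciferase reporter virus (MOI 1 PFU/cell). Luciferase in lysates collected 72 h post infection served as the replication measure.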
Sm TGR inh: blocks Schistosoma mansoni thioredoxin glutathione reductase; purified TGR, DTNB reduction, TNB absorbance 405 nm; Potency, µM (doses to about 114 µM), for the others: top-dose activity change, negative = inhibition, most hits filed as inhibitors; 360,000 tested, 3% active; AID 485364; also: potency is read from the fitted curve at half-maximal effect; nearly all actives have a fitted effect of over 60% in size
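TGR 20 nM + NADPH 100 uM (dispensed conc.), cpd preinc 15 min RT; start with NADPH (500 uM addition) then DTNB (15 mM addition). Kinetic TNB absorbance, 405 nm filter. Four-parameter Hill fit across titration.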
* = called active by the depositor; [ ] = remark or other dose. Hits are enriched below; roughly 9.3% of the tested compounds scored in any of these assays. Unless noted, calls follow the shape of the dose curve; as a rule, active = well fitted curve in the direction sought with a large enough effect; inconclusive = small, poorly fitted or top-dose-only effect, or another doubt; inactive = no such curve, though single readings can be large; an effect the other way counts as inactive or inconclusive. % is scaled to controls: 0 for no effect and ±100 for the full control effect.

NS(=O)(=O)c1ccc(CCNc2ccn3nc(-c4ccc(OCCN5CCOCC5)cc4)cc3n2)cc1 was read as Vaccinia mCherry -13.1%, FMDV inh -21.8%, Vaccinia Venus -2.9% and HCMV inh -100.0*.
O=C(Nc1cccc(NC(=O)c2ccco2)c1)c1cccc(Br)c1 was read as Vaccinia mCherry -22.7%, HCV inhibitor -27.6%, FMDV inh -12.7%, Vaccinia Venus -20.6%, HCMV inh -90.1* and Sm TGR inh 0.0%.
Screening CCN(CC)S(=O)(=O)c1cc(NC(=O)C(C)OC(=O)c2[nH]c(C)c(C(C)=O)c2C)ccc1C (stereo unspecified) returned Vaccinia mCherry -25.8%, HCV inhibitor inconclusive, FMDV inh inconclusive, Vaccinia Venus inconclusive, HCMV inh -28.6 and Sm TGR inh -1.6%.
COc1cc2cc(-c3ccc(OC)c(OC)c3C)nc(N)c2cc1OC was read as Vaccinia mCherry inconclusive, HCV inhibitor 17.8µM*, FMDV inh -9.7%, Vaccinia Venus -29.0% and HCMV inh -92.0*.
Screening Oc1ccc(C=NNc2ccccn2)c(O)c1 returned Vaccinia mCherry inconclusive, HCV inhibitor inconclusive, FMDV inh 11.0%, Vaccinia Venus inconclusive and HCMV inh -98.8*.
O=C1N(Cc2cccnc2)C[C@@H]2C[C@@H](c3ccc(C(F)(F)F)cc3)N3CCC[C@@]123 was read as Vaccinia mCherry inactive, HCV inhibitor -7.3%, FMDV inh -8.4%, Vaccinia Venus 3.0%, HCMV inh -7.2 and Sm TGR inh -25.5%.
For CN=C1SC(CC(=O)Nc2ccc(F)cc2F)C(=O)N1/N=C(\C)c1cccc(OCC(=O)O)c1 (stereo unspecified) the results were Vaccinia mCherry inactive, HCV inhibitor -16.5%, FMDV inh -9.1%, Vaccinia Venus -19.2%, HCMV inh -22.1 and Sm TGR inh -1.9%.
O=C1S/C(=C\c2ccc(N3CCOCC3)o2)C(=O)N1Cc1ccc(F)cc1 was read as Vaccinia mCherry inactive, HCV inhibitor inconclusive, FMDV inh -14.0%, Vaccinia Venus 14.5% and Sm TGR inh 5.01µM*.
Cc1ccc2nc(NC(=O)c3ccc(OCC4CCCO4)cc3)sc2c1 (stereo unspecified) was read as Vaccinia mCherry -16.9%, HCV inhibitor 8.91µM*, FMDV inh inconclusive, Vaccinia Venus -11.4%, HCMV inh -83.9* and Sm TGR inh 2.5%.
N#CC(C#N)=C(Nc1ccc(F)cc1)SCc1cccc(Br)c1 was read as Vaccinia mCherry inconclusive, HCV inhibitor 5.01µM*, FMDV inh 1.78µM*, Vaccinia Venus inconclusive, HCMV inh -98.7* and Sm TGR inh -14.3%.
For C=CCn1c(O)c(N=NC(=S)Nc2ccc(OC)c(Cl)c2)c2ccccc21 the results were Vaccinia mCherry inconclusive, HCV inhibitor inconclusive, FMDV inh -3.6%, Vaccinia Venus -25.3%, HCMV inh inconclusive and Sm TGR inh 0.0%.
For Cc1ccccc1CCNC(=O)C1CCCN(c2cnccn2)C1 (stereo unspecified) the results were HCV inhibitor 6.7%, FMDV inh -2.7%, HCMV inh -21.4 and Sm TGR inh -3.8%.
For Cc1nc(C)c(-c2csc(Nc3ccc(N)cc3)n2)s1 the results were HCV inhibitor inconclusive, FMDV inh -1.4%, HCMV inh -10.1 and Sm TGR inh -4.5%.
For CC(C)NC(=S)N/N=C/c1ccc(N2CCOCC2)cc1 the results were HCV inhibitor 0.2%, FMDV inh -26.3%, HCMV inh -0.8 and Sm TGR inh -21.1%.
`COc1ccc2c(c1)Cc1sc(NC(=O)c3ccc(Cl)cc3)nc1-2` gave Vaccinia mCherry inconclusive, FMDV inh -18.8%, Vaccinia Venus inconclusive, HCMV inh -63.2* and Sm TGR inh -25.2%.
Screening O=C(CSc1nnc(SCC(=O)c2ccco2)s1)c1ccco1 returned Vaccinia mCherry -3.9%, HCV inhibitor 0.5%, FMDV inh 2.0%, Vaccinia Venus 2.1%, HCMV inh -1.0 and Sm TGR inh 39.8µM*.
